Assay [1] in a line: NCI Yeast Anticancer Drug Screen. Data for the rad50 strain (AID 155).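 Also: 0% = growth of vehicle-only cultures of the same strain.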 As to conditions: S. cerevisiae rad50 strain growth inhibition; at 50.0 µM; active compounds read high. The method in brief: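 Relative growth inhibition (compound vs vehicle) was measured in yeast with a defined repair-gene alteration.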
A short description of assay [2]: NCI Yeast Anticancer Drug Screen. Data for the mec2-1 strain (AID 157). As to conditions: S. cerevisiae mec2-1 strain, at 50.0 µM, active compounds read high. In short, it runs like this: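 Compounds were applied to mec2-1 yeast cells. Their growth was then compared with that of vehicle-treated cultures to give growth inhibition.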
The nature of assay [3]: NCI Yeast Anticancer Drug Screen. Data for the sgs1 mgt1 strain (AID 161).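 Also: 0% = growth of cultures given vehicle only.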 As to conditions: S. cerevisiae sgs1 mgt1 strain, at 50.0 µM, active compounds read high. In short, it runs like this:
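This yeast growth screen uses a strain with defined DNA-repair lesions; compound-treated growth is compared with vehicle-treated growth.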

The nature of assay [4]: NCI Yeast Anticancer Drug Screen. Data for the cln2 rad14 strain (AID 165).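 Also: 0% = growth equal to vehicle treated cultures.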 As to conditions: S. cerevisiae cln2 rad14 strain, at 50.0 µM, active compounds read high. In short, it runs like this: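 Strain: cln2 rad14 yeast, altered in cell cycle control and DNA damage repair. Read-out: growth inhibition vs vehicle.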
Assay [5] in a line: NCI Yeast Anticancer Drug Screen. Data for the bub3 strain (AID 167). As to conditions: S. cerevisiae bub3 mutant strain, at 50.0 µM, active compounds read high. In short, it runs like this:
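Screening used yeast with an engineered genetic alteration affecting cell cycle control. Compound-exposed cultures were compared with vehicle cultures, and reduced growth was taken as inhibition.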

Assay [6] in a line: NCI Yeast Anticancer Drug Screen. Data for the mlh1 rad18 strain (AID 175). As to conditions: S. cerevisiae mlh1 rad18 strain growth inhibition; at 50.0 µM; active compounds read high. In short, it runs like this: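 A repair-deficient yeast strain is exposed to test compound, and growth is scored relative to vehicle-treated controls.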

The panel holds about 79,000 compounds, 15% with a hit somewhere; the sample as a whole holds those more often. Unmarked numbers belong to inactive results. Activity calls are given as the source filed them. Rule as the data show it: active = growth inhibition above about 70%; inactive = the rest.

Consider `COC(=O)[C@]1(C)CCC[C@]2(C)c3cc(Br)c(C(C)C)cc3CC[C@H]12`, for which the growth inhibition was -18.6% in assay [1]; -9.25% in assay [2]; -6.3% in assay [3]; -44.5% in assay [4]; -4.55% in assay [5]; -1.8% in assay [6].
For the molecule `O=S(CCO)c1ccc(Cl)cc1` (stereo not given), the growth inhibition in assay [1] was -26.1%; in assay [2] it was -20.1%; in assay [3], -21.2%; in assay [4] it was -55.5%; in assay [5], 2.75%.
With `COC(=O)C(CC(=O)c1cc2c(cc1I)OCO2)Cc1cc(OC)c(OC)c(OC)c1I` (stereo not given), the growth inhibition in assay [1] is -22.9%; in assay [2], -28.8%; in assay [3], -29.8%; in assay [4] it was -1.65%; in assay [5] it was -2.45%; in assay [6], -24.9%.
Take `O=C1NC(CCl)(CCl)CO1`: the growth inhibition is 4.15% in assay [1]; 8.85% in assay [2]; -1.7% in assay [3]; 5.45% in assay [4]; -2.05% in assay [5]; 10.1% in assay [6].
Turning to `Cc1ccc(S(=O)(=O)N/N=C2\CC[C@H]3[C@@H]4CC=C5C[C@@H](O)CC[C@]5(C)[C@H]4CC[C@]23C)cc1`, the growth inhibition was 95.3% (active) in assay [1]; 95.3% (active) in assay [2]; 76.3% (active) in assay [3]; 97% (active) in assay [4]; 90.6% (active) in assay [5]; 96% (active) in assay [6].
For the molecule `CCC1(CCC#N)CCC(N)=CC1=O` (stereo not given), the growth inhibition is 21.9% in assay [1]; 17.3% in assay [2]; 7.9% in assay [3]; -50% in assay [4]; -6.2% in assay [5]; -0.75% in assay [6].
As to `COc1cc([N+](=O)[O-])c(C(=O)O)c(C(=O)O)c1OC`, the growth inhibition in assay [1] is 9.8%; in assay [2] it was -5.55%; in assay [3] it was 3.7%; in assay [4], -2.2%; in assay [5], 1.7%; in assay [6] it was 1.15%.
Consider `CC(=O)c1ccncc1`, for which the growth inhibition is -38.2% in assay [1]; -0.7% in assay [2]; 6.65% in assay [3]; -27.4% in assay [4]; -1.6% in assay [5]; 20.6% in assay [6].
For `Cc1ccc(S(=O)(=O)Nc2ccc(S(C)(=O)=O)cc2)cc1`, the growth inhibition in assay [1] is 2.4%; in assay [2], -4.2%; in assay [3] it was -5.6%; in assay [4], -36.4%; in assay [5] it was 3.85%; in assay [6] it was 3.3%.
As to `CC(=O)Oc1ccc(OC(C)=O)c2cc3ccccc3cc12`, the growth inhibition in assay [1] was -28.1%; in assay [2], -29.1%; in assay [3], -32.9%; in assay [4], -6.6%; in assay [5], -12.8%; in assay [6], -19.8%.
Take `CC(=O)OC1CCC2(C)C(=CCC3C2CCC2(C)C3CCC23SCCS3)C1` (stereo not given): the growth inhibition in assay [1] is 24%; in assay [2], -3%; in assay [3] it was 4.25%; in assay [4] it was -60.1%; in assay [5], -2.9%; in assay [6], 9.6%.
Regarding `CC(C)(C=O)OC(=O)c1cc([N+](=O)[O-])cc([N+](=O)[O-])c1`, the growth inhibition in assay [1] was 7.2%; in assay [2] it was -14.2%; in assay [3], 27.4%; in assay [4], 29.8%; in assay [5], -8%; in assay [6] it was 1.6%.
Regarding `CCOC(=O)/C(C(C)=O)=C1\C(=O)c2ccccc2-c2ccccc21`, the growth inhibition is 21.6% in assay [1]; 3.5% in assay [2]; 2.8% in assay [3]; -19.2% in assay [4]; 12.9% in assay [5]; 12.5% in assay [6].
Consider `COC(=O)CSc1n[nH]c(-c2ccccc2)n1`, for which the growth inhibition in assay [1] is 1.05%; in assay [2], -7.25%; in assay [3] it was 7.2%; in assay [4] it was -1%; in assay [5], 3.4%; in assay [6], -4.3%.
With `Cc1cc2cc3c(C)cc(=O)oc3c(C)c2o1`, the growth inhibition in assay [1] was -35.1%; in assay [2] it was -37.1%; in assay [3] it was -28.4%; in assay [4], -8.35%; in assay [5], -10.5%; in assay [6] it was -17.6%.
Regarding `COc1ccc(S(=O)(=O)O)cc1NC(=O)CC(=O)c1cccc([N+](=O)[O-])c1`, the growth inhibition in assay [1] was -5.5%; in assay [2] it was -18%; in assay [3], 9.2%; in assay [4], 9.05%; in assay [5], -12%; in assay [6] it was -15.9%.
With `C/C(CCn1[nH]c(=O)ccc1=O)=N\NC(=O)C(=O)NN`, the growth inhibition was -4.75% in assay [1]; -18.4% in assay [2]; -6.55% in assay [3]; 2.55% in assay [4]; 1.55% in assay [5]; -8.2% in assay [6].
Regarding `Ic1cc2c(cc1CNCc1ccccc1)OCO2`, the growth inhibition in assay [1] was 11.7%; in assay [2], -19.6%; in assay [3], 26.7%; in assay [4], -56.4%; in assay [5], 2.6%; in assay [6], 7.2%.
On to `CC(=O)NC(CCCCNC(=O)N(C)N=O)C(=O)NCc1ccccc1` (stereo not given), for which the growth inhibition in assay [1] was -41.1%; in assay [2] it was -17.6%; in assay [3], -12.2%; in assay [4], -4.3%; in assay [5], -26.8%; in assay [6] it was -12.8%.
As for `Cc1ccc(S(=O)(=O)OCC23CCC(CO)(CC2)CC3)cc1`, the growth inhibition is 9.75% in assay [1]; -2.45% in assay [2]; -0.85% in assay [3]; 15.7% in assay [4]; 27.2% in assay [5]; 14.2% in assay [6].
Turning to `C=Cc1ccc(C[n+]2cccc(C(N)=O)c2)cc1`, the growth inhibition in assay [1] is -15.2%; in assay [2] it was -17%; in assay [3], -2.95%; in assay [4], -1.75%; in assay [5] it was 17.2%; in assay [6] it was -35.9%.
